MsrA inh = inhibitors of bovine MsrA; purified bovine MsrA, absorbance read-out; 0.75% of 360,000 active; inhibition, % at 15.5 µM; in the data active = inhibition above about 4.5%
MsrA act = activators of bovine methionine sulfoxide reductase A; purified bovine MsrA, absorbance read-out; activation, % at 10.6 µM; 0.3% of 360,000 active; in the data active = activation above about 7.5%
PKA-R1A activ = activators of PKA-R1A complex. P00514+P68181. PKA-R1A dissociation, Cy5-IP20 fluorescence polarization; scaled: DMSO 0%, 113 µM cGMP 100%. activation, % at 11.4 µM. 0.083% of 340,000 active;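 active = percent activation above the mean of all tested compounds plus 3 SD, cut at about 19% in these data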;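 note: higher means more PKAc released from R1A so a rise in polarization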
SUMO Mot1 rescue = SUMOylation pathway inhibition by Mot1-301 growth rescue; S. cerevisiae Mot1-301 growth rescue, ATP luminescence, 38.5C; percent above DMSO median, 100 means doubled; growth rescue, % at 18.8 µM; 1% of 320,000 active;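 active = every valid replicate shows activation above 250% relative to neutral control wells; inactive = the rest, any valid replicate at or below 250%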
PKA-R2B activ = activators of human PKA-R2B complex; P22694+P31323; PKA-R2B holoenzyme dissociation, Cy5-IP20 fluorescence polarization; R2B truncated from residue 108, S112A mutant; 0% DMSO only, 100% 113 µM cGMP; activation, % at 11.4 µM; 0.079% of 340,000 active; AID 504700;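 active = activation above a cutoff set at the mean over all compounds plus 3 SD, cut at about 18% in these data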;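 note: higher means more holoenzyme dissociation and a rise in polarization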
Target sequence (P31323 whole entry, looked up, other chains not shown, the tested form may be a part): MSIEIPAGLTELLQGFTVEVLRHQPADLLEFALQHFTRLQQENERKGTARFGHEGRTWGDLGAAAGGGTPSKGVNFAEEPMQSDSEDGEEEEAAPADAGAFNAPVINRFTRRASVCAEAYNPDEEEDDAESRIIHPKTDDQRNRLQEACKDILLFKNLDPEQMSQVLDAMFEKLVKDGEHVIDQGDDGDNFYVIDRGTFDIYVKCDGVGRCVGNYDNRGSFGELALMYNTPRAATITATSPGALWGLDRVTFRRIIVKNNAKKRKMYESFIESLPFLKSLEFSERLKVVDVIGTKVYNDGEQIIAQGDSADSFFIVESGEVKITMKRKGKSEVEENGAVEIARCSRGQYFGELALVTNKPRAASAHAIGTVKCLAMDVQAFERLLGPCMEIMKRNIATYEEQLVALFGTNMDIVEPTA
Mot1 SUMO dose = yeast SUMO pathway inhibition in dose response | growth activity, percent, % at 42 µM | shares compounds with SUMO Mot1 rescue | S. cerevisiae Mot1-301 galactose growth, ATP luminescence, 24 h; -100 = growth of slx-deleted rescue strain | 2,300 tested, under 10 active | AID 493004;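 active = Signal drops as the depositor expects, and the fitted half-maximal dose is no more than ten times the top valid tested dose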;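 note: more negative values mean stronger growth rescue toward the control strain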
Large screens that a line does not name were inactive (follow-up assays come after a bar, where shown). Hits are enriched below; roughly 2% of the tested compounds scored in any of these assays.

C/C=C/C(=O)N1c2ccc(C)cc2C(C)=CC1(C)C	SUMO Mot1 rescue 962 | Mot1 SUMO dose inactive
COc1cccc(-c2nnc(NC(=O)Cc3cccs3)s2)c1	none
Clc1ccccc1C(c1ccccc1)(c1ccccc1)n1ccnc1	SUMO Mot1 rescue 662 | Mot1 SUMO dose inactive
COC(=O)N/N=C/c1ccc(-c2ccc(Cl)cc2Cl)o1	SUMO Mot1 rescue 455 | Mot1 SUMO dose inactive
Cc1cc(O)cc(=O)n1-c1cccc(Br)c1	none (no result: MsrA act, PKA-R1A activ, SUMO Mot1 rescue, PKA-R2B activ)
CC1=C(C(N)=O)C(c2ccccn2)n2nc(SCc3ccccc3Cl)nc2N1 (stereo unspecified)	SUMO Mot1 rescue 384 | Mot1 SUMO dose inactive
Cc1cc(C)c(N)c(C(=O)O)c1	none
CCOC(=O)c1ccc2c(c1)nc(SCC(=O)c1ccco1)n2CC	none
COc1ccc(/C=C/C(=O)NCc2ccc3c(c2)OCO3)cc1OC	none
c1ccc(OCCCc2nc(-c3cccnc3)no2)cc1	SUMO Mot1 rescue 456 | Mot1 SUMO dose inactive
O=C(CCS(=O)(=O)c1ccc(Br)s1)NCc1ccccc1	SUMO Mot1 rescue 736.7 | Mot1 SUMO dose inactive
Nc1nc(-c2ccc(Cl)cc2)nc(-c2ccc(Cl)cc2)n1	SUMO Mot1 rescue 942 | Mot1 SUMO dose inactive
CCCCCCCCN1C(=O)[C@@H](CC(=O)NCCCCc2ccccc2)C[C@@]2(C(=O)OC)C1=C[C@H](C1CCCC1)O[C@@H]2C	none (no result: MsrA act, PKA-R1A activ, SUMO Mot1 rescue, PKA-R2B activ)
CCCCCCn1c2c(c(=N)c3c1CCC3)CCC2	none
Cc1ccc(CNC(=O)CCS(=O)(=O)c2ccc(Br)s2)o1	none
Cc1[nH]c(C)c(S(=O)(=O)NCC(C)c2ccccc2)c1C(=O)N1CCCCC1 (stereo unspecified)	SUMO Mot1 rescue 496.6 | Mot1 SUMO dose inactive
COC(=O)[C@]12C[C@H](CC(=O)NCC3CCCCC3)C(=O)N(Cc3ccccc3)C1=C[C@H](C1CCCC1)O[C@@H]2C	none (no result: MsrA act, PKA-R1A activ, SUMO Mot1 rescue, PKA-R2B activ)
CC1CCC2(CC1)NC(=S)N(C(C)(C)C)N2 (stereo unspecified)	none (no result: PKA-R1A activ, PKA-R2B activ)
CCNCc1nc2cc(Cl)ccc2c(=O)[nH]1	SUMO Mot1 rescue 831 | Mot1 SUMO dose inactive
CC1CCN(S(=O)(=O)c2ccc(NC(=O)c3cccs3)cc2)CC1	SUMO Mot1 rescue 415 | Mot1 SUMO dose inactive
COc1ccc(C(C)(C)C)cc1NC(=O)OC[C@@H]1CSCCS(=O)(=O)N1	none (no result: MsrA act, PKA-R1A activ, SUMO Mot1 rescue, PKA-R2B activ)
Nc1ccn([C@@H]2O[C@H](C(=O)N[C@H](Cc3ccccc3)C(=O)NCc3cccc4c3OCO4)[C@@H](O)[C@H]2O)c(=O)n1	none (no result: MsrA act, PKA-R1A activ, SUMO Mot1 rescue, PKA-R2B activ)
Cc1cc(Br)c2nc(-c3cccc(Br)c3)c(Cc3cccc(Cl)c3)n2c1	none (no result: MsrA act, PKA-R1A activ, SUMO Mot1 rescue, PKA-R2B activ)
COc1ccccc1-n1c(Cc2cccc3ccccc23)nnc1SCC(=O)O	none (no result: MsrA act, PKA-R1A activ, SUMO Mot1 rescue, PKA-R2B activ)
O=C1CC(c2cccc(Br)c2)C2=C(COC2=O)N1 (stereo unspecified)	SUMO Mot1 rescue 386 | Mot1 SUMO dose inactive
Cn1cc(C(=O)N2CCCC(Nc3ccc(F)cc3)C2)c2ccccc21 (stereo unspecified)	SUMO Mot1 rescue 662 | Mot1 SUMO dose inactive
Clc1ccc(CONc2ncnc3nonc23)c(Cl)c1	SUMO Mot1 rescue active | Mot1 SUMO dose inactive
CC(C)(C)n1nc(C2CC2)c(Br)c1NC(=O)c1ccc(Cl)cc1	none (no result: MsrA act, PKA-R1A activ, SUMO Mot1 rescue, PKA-R2B activ)
CCOC(=O)NNc1ccccc1	none
C=CC[N+]1(CC#Cc2ccccc2)CCCC1	SUMO Mot1 rescue 393 | Mot1 SUMO dose inactive
COCC(=O)n1nc(-c2ccccc2)nc1NCc1ccc(N(C)C)cc1	SUMO Mot1 rescue 862 | Mot1 SUMO dose inactive
O=C(NC(C(=O)N1CCCC1C(=O)NC1CCCC1)c1ccccc1)c1cccs1 (stereo unspecified)	none (no result: MsrA act, PKA-R1A activ, SUMO Mot1 rescue, PKA-R2B activ)
C#CCN1CC(COc2ccccc2)Oc2cccc(Oc3ccc(C(C)C)cc3)c2S1(=O)=O (stereo unspecified)	none (no result: MsrA act, PKA-R1A activ, SUMO Mot1 rescue, PKA-R2B activ)
Brc1ccc2nc(-c3ccco3)c(CC3CCCCC3)n2c1	none (no result: PKA-R1A activ, SUMO Mot1 rescue, PKA-R2B activ)
O=C1CC(c2ccccc2Cl)C2=C(COC2=O)N1 (stereo unspecified)	none (no result: SUMO Mot1 rescue)
CCOC(=O)C1CCN(CC(O)COc2ccc(C(C)(C)C)cc2)CC1 (stereo unspecified)	SUMO Mot1 rescue 376 | Mot1 SUMO dose inactive
COc1cccc(S(=O)(=O)Nc2cccc(C(=O)N3CCOCC3)c2)c1	SUMO Mot1 rescue 478 | Mot1 SUMO dose inactive
C=CCN=C1NC(CCc2ccccc2)C(C(=O)OC)=C(C)N1Cc1cccc(C(F)(F)F)c1 (stereo unspecified)	none (no result: MsrA act, PKA-R1A activ, SUMO Mot1 rescue, PKA-R2B activ)
C=CCN=C1NC(c2cccc(Cl)c2)C(C(=O)OC)=C(C)N1C (stereo unspecified)	none (no result: MsrA act, PKA-R1A activ, SUMO Mot1 rescue, PKA-R2B activ)
O=C(COc1ccc([N+](=O)[O-])cc1)Nc1ccc(C(=O)NCc2cccnc2)cc1	SUMO Mot1 rescue 481 | Mot1 SUMO dose inactive
Cc1cc(NC(=O)/C=C/c2ccco2)ccc1NC(=O)c1ccccc1	SUMO Mot1 rescue 431.6 | Mot1 SUMO dose inactive
COc1ccccc1C(c1c(N)n(C)c(=O)n(C)c1=O)C(C)[N+](=O)[O-] (stereo unspecified)	none (no result: PKA-R1A activ, PKA-R2B activ)
N#CCN(N=Nc1ccccc1)c1ccccc1	SUMO Mot1 rescue 616.8 | Mot1 SUMO dose inactive
O=C(Nc1cccc(C(=O)Nc2ccc(F)cc2F)c1)c1ccccc1	SUMO Mot1 rescue active | Mot1 SUMO dose inactive
O=[N+]([O-])c1cccc(-c2nc3ccc([N+](=O)[O-])cc3[nH]2)c1	SUMO Mot1 rescue 359 | Mot1 SUMO dose inactive
Cc1ccc(S(=O)(=O)N(C)CC(=O)O/N=C(\N)c2ccccn2)cc1	SUMO Mot1 rescue 399 | Mot1 SUMO dose inactive
CC(=O)c1cccc(N2C(=NC(=O)C3CCCCC3)SC3CS(=O)(=O)CC32)c1 (stereo unspecified)	SUMO Mot1 rescue 477 | Mot1 SUMO dose inactive
O=C(c1cccn2c(=O)c3ccccc3nc12)N1CCN(c2ccccn2)CC1	none
COc1cccc(N2CCN(C3CCCC(C)C3)CC2)c1 (stereo unspecified)	SUMO Mot1 rescue 676 (no result: MsrA inh) | Mot1 SUMO dose inactive
COc1ccccc1NC(=O)CSc1nc(O)c(Cc2ccccc2)c(=O)[nH]1	SUMO Mot1 rescue active | Mot1 SUMO dose inactive
C=CCSC1=C(C#N)C(c2ccc(C(C)C)cc2)CC(=O)N1 (stereo unspecified)	SUMO Mot1 rescue 405 | Mot1 SUMO dose inactive
COc1ccc(C(=O)CSc2nnc(CNC(=O)c3ccccc3)n2C)cc1	SUMO Mot1 rescue 397 | Mot1 SUMO dose inactive
O=C(NCc1ccccc1)[C@H]1CCCN1C(=O)[C@H]1CCCN1C(=O)c1ccc(Cl)cc1	none (no result: MsrA act, PKA-R1A activ, SUMO Mot1 rescue, PKA-R2B activ)
Clc1ccc(CNCc2cccs2)cc1Cl	SUMO Mot1 rescue 363 | Mot1 SUMO dose inactive
CCOC(=O)N1CCN(C(=O)c2ccccc2-c2ccccc2)CC1	SUMO Mot1 rescue 436 | Mot1 SUMO dose inactive
COc1ccc(CNC(=O)c2ccc(N3CCOCC3)c([N+](=O)[O-])c2)cc1	none

High-throughput results (PubChem)
